High-throughput results from PubChem.
DENV2 CPE rescue = inhibitors of DENV2 cytopathic effect, primary screen, cell-based, plate reader, single concentration | CPE inhibition, % at 9.99 µM | DENV2-infected cells, cytopathic effect rescue | 1.7% of 350,000 active | AID 651640, 2012; in the data active = CPE inhibition above about 20%, passing the limit was not always enough; inconclusive = no clear call, values can overlap the other calls; tested in BHK-21 cells;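 note: 0% = median of neutral control wells and 100% = median of positive control wells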
FGF22 binding = binders of human FGF22 protein, primary screen, FGF22 synaptogenesis inhibitor project, biophysical, thermal shift, single point. Fibroblast growth factor 22 (Homo sapiens), Q9HCT0. recombinant FGF22 thermal shift, SYPRO orange fluorescence; percent of sucrose octasulfate shift, DMSO zero. activity (Tm shift, normalised), % at 9.99 µM. 1.5% of 340,000 active;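 active = mean Tm shift, scaled 0 neutral to 100 positive control, at about 1.3% or above, every replicate too, limit read from the data; inconclusive = no clear call, values can overlap the other calls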
Target sequence (Q9HCT0 whole entry, looked up): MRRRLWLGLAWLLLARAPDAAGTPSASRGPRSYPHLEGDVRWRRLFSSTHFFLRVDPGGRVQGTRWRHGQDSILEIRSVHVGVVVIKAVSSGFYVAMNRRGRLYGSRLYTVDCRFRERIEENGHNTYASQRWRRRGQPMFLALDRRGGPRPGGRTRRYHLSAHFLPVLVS
RAD52 anneal inh = RAD52 DNA annealing inhibitors, primary screen, biochemical, FRET, single point, set 2; 0.46% of 360,000 active; recombinant RAD52 DNA annealing, FRET fluorescence; inhibition, % at 18.7 µM;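 active = every replicate showing at least 50% inhibition; inconclusive = mean inhibition at least 50% but not in every replicate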
Target sequence (P43351 whole entry, looked up): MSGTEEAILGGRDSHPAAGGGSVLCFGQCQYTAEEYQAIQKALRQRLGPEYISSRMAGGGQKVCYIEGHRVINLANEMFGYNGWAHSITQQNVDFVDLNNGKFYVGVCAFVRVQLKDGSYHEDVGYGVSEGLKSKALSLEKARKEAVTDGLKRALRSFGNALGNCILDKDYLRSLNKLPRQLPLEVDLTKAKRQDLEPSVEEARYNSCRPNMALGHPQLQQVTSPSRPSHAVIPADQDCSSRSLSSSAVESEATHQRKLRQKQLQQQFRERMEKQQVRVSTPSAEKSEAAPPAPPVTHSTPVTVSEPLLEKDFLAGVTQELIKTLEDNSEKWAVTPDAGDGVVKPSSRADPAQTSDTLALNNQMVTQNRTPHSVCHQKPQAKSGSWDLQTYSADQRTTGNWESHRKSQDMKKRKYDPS
AF4-AF9 inh = inhibitors of AF4 peptide binding to AF9, primary screen, biochemical, AlphaScreen, biotin-AF4 peptide, FLAG-AF9, single point; AID 651704, 2012; inhibition, % at 10 µM; 0.47% of 350,000 active;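 active = every replicate reaching a set inhibition limit, whatever the replicate mean, cut at about 25% in these data; inconclusive = mean inhibition reaches that limit but some replicates miss it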;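 note: 0% = plate neutral control median and 100% = total signal loss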
ERAP1 HTS inh = human ERAP1 aminopeptidase inhibitors, primary screen, biochemical, single point, plate reader | 0.15% of 340,000 active | recombinant ERAP1, Leu-AMC fluorescence, 60 min | inhibition, % at 10.7 µM;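 active = mean replicate inhibition of at least 30%, or all replicates individually reaching that 30% level; inactive = mean below 30% and not every replicate reaching it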;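 note: 0% = neutral control wells and 100% = L-leucinethiol positive control wells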
* = called active by the depositor; ! = not active in a repeat. Most compounds without a hit are left out; they make up all but 4% or so of the library.

Results for C[C@@H]1CN([C@@H](C)CO)C(=O)CCCn2cc(nn2)CO[C@H]1CN(C)C(=O)Nc1cccc(F)c1 ?
DENV2 CPE rescue: 87*!; FGF22 binding: 0; RAD52 anneal inh: 5; AF4-AF9 inh: 1; ERAP1 HTS inh: -3

Results for CCN1CCN(Cc2c(O)ccc3c(C)cc(=O)oc23)CC1 ?
DENV2 CPE rescue: 5; FGF22 binding: 0; RAD52 anneal inh: -3; AF4-AF9 inh: -12; ERAP1 HTS inh: 33*

What do the screens show for `CC1(C)Cc2ccccc2C(C(Cc2ccccc2)C(N)=O)=N1` (stereo not drawn)?
DENV2 CPE rescue: 2; FGF22 binding: 43*; RAD52 anneal inh: 8; AF4-AF9 inh: 0; ERAP1 HTS inh: 0

Results for O=C(CC(C(=O)O)P(=O)(c1ccccc1)c1ccccc1)c1ccccc1 (stereo not drawn) ?
DENV2 CPE rescue: -2; FGF22 binding: 43*; RAD52 anneal inh: -13; AF4-AF9 inh: 0; ERAP1 HTS inh: -5

Results for CCOc1cc(/C=C/c2cccc[n+]2C)ccc1OCC(=O)Nc1ccc(C)cc1 ?
DENV2 CPE rescue: 17; FGF22 binding: 0; RAD52 anneal inh: -5; AF4-AF9 inh: 5; ERAP1 HTS inh: 73*

Results for COC(=O)C1=C(C)N(Cc2cccc(C(F)(F)F)c2)C(=NCc2ccc(C(F)(F)F)cc2)NC1c1cccc(F)c1 (stereo not drawn) ?
DENV2 CPE rescue: -1; FGF22 binding: 41; RAD52 anneal inh: -24; AF4-AF9 inh: 1; ERAP1 HTS inh: -1

Results for N#CCC(=O)N/N=C/c1ccccc1Cl ?
DENV2 CPE rescue: 3; FGF22 binding: 44*; RAD52 anneal inh: -4; AF4-AF9 inh: -2; ERAP1 HTS inh: 0

How did O=C(Cn1cc(COc2c(F)c(F)c(Br)c(F)c2F)nn1)c1ccc(O)cc1 do in these assays?
DENV2 CPE rescue: -3; FGF22 binding: 1.8*; RAD52 anneal inh: -9; AF4-AF9 inh: -3; ERAP1 HTS inh: 2

What do the screens show for `C[N+]1(CCOC(=O)C2(c3ccccc3)CCCC2)CCCCC1`?
FGF22 binding: 0; RAD52 anneal inh: -13; AF4-AF9 inh: -1; ERAP1 HTS inh: 67*

Results for COC(=O)c1ccc(CN2CCCC(CNC(=O)Cc3ccc(OC)cc3)C2)cc1 (stereo not drawn) ?
DENV2 CPE rescue: 0; FGF22 binding: 0; RAD52 anneal inh: -19; AF4-AF9 inh: 2; ERAP1 HTS inh: -1

What do the screens show for `Cc1cc(=O)oc2c(CN3CCCC3)c(O)c(Cl)cc12`?
DENV2 CPE rescue: -5; FGF22 binding: 0; RAD52 anneal inh: -26; AF4-AF9 inh: -6; ERAP1 HTS inh: 115*

Results for CCC(=O)N(C)C[C@H]1Oc2ncc(C#Cc3ccncc3)cc2C(=O)N([C@@H](C)CO)C[C@H]1C ?
DENV2 CPE rescue: -4; FGF22 binding: 0; RAD52 anneal inh: -18; AF4-AF9 inh: -18; ERAP1 HTS inh: 0

What do the screens show for `C[C@@H]1CCCCO[C@@H](CN(C)C(=O)Nc2cccc3ccccc23)[C@H](C)CN([C@@H](C)CO)C(=O)c2cc(N(C)C)ccc2O1`?
DENV2 CPE rescue: -4; FGF22 binding: 0; RAD52 anneal inh: 56*; AF4-AF9 inh: 17; ERAP1 HTS inh: 0

How did CC(C)C(=O)Nc1ccc2c(c1)C(=O)N(C)[C@H]1CC[C@H](CC(=O)NCC3CC3)O[C@H]1CO2 do in these assays?
DENV2 CPE rescue: -10; FGF22 binding: -1; RAD52 anneal inh: -6; AF4-AF9 inh: -3; ERAP1 HTS inh: 0

What do the screens show for `COCC(=O)N1CC2(C1)CN(Cc1cccc(OC)c1)[C@H](CO)c1[nH]c3cc(OC)ccc3c12`?
DENV2 CPE rescue: inconclusive; AF4-AF9 inh: 2

How did CNc1cc(-c2ccc(C(=O)OC)cc2)ncn1 do in these assays?
DENV2 CPE rescue: 2; FGF22 binding: 0; RAD52 anneal inh: 2; AF4-AF9 inh: -1; ERAP1 HTS inh: -2

How did COc1ccc(NC(=O)N2CC(=O)N3[C@H](CO)[C@H](c4ccc(-c5ccc(C)cc5)cc4)[C@@H]3C2)cc1 do in these assays?
DENV2 CPE rescue: 6; RAD52 anneal inh: -6; AF4-AF9 inh: 2; ERAP1 HTS inh: 1

How did O=C(NCc1ccco1)C1CCCN1C(=O)Nc1ccc(Cl)cc1 (stereo not drawn) do in these assays?
DENV2 CPE rescue: -7; FGF22 binding: 0; RAD52 anneal inh: -6; AF4-AF9 inh: -1; ERAP1 HTS inh: 0

Results for O=C(Nc1cc(F)ccc1F)N[C@H]1CC[C@@H](CCn2cc(C3CCCC3)nn2)O[C@H]1CO ?
DENV2 CPE rescue: -9; RAD52 anneal inh: -8; AF4-AF9 inh: 0; ERAP1 HTS inh: -7

How did C[C@H](CO)N1C[C@H](C)[C@H](CN(C)C(=O)c2ccc(F)cc2)Oc2ncc(C#CCN(C)C)cc2C1=O do in these assays?
DENV2 CPE rescue: 35*; FGF22 binding: 1; RAD52 anneal inh: -17; AF4-AF9 inh: -4; ERAP1 HTS inh: 2

What do the screens show for `O=C(O)COc1ccc(NC(=O)c2ccc(NC(=O)c3ccco3)cc2)cc1`?
DENV2 CPE rescue: -6; FGF22 binding: 44*; RAD52 anneal inh: -3; AF4-AF9 inh: -4; ERAP1 HTS inh: -10

How did C[C@H]1CN([C@@H](C)CO)C(=O)c2cc(NC(=O)c3ccncc3)ccc2O[C@@H]1CN(C)C(=O)Nc1ccc2c(c1)OCO2 do in these assays?
DENV2 CPE rescue: 12; FGF22 binding: 0; RAD52 anneal inh: -10; AF4-AF9 inh: -3; ERAP1 HTS inh: -2

How did CN1C(=O)C(c2cn(C)c3ccccc23)(c2cn(C)c3ccccc23)c2cc(F)ccc21 do in these assays?
DENV2 CPE rescue: 30*; FGF22 binding: 0; RAD52 anneal inh: -3; AF4-AF9 inh: 1; ERAP1 HTS inh: -3

What do the screens show for `CCNC(=O)[C@H]1[C@H](CO)[C@H]2Cn3c(ccc(-c4ccc(OC)cc4)c3=O)[C@@H]1N2CC`?
DENV2 CPE rescue: 79*; FGF22 binding: 0; RAD52 anneal inh: -1; AF4-AF9 inh: -2; ERAP1 HTS inh: -2

How did Cc1ccc(-c2ccc3c(c2)O[C@@H](CN(C)C(=O)C2CC2)[C@H](C)CN([C@H](C)CO)S3(=O)=O)cc1 do in these assays?
DENV2 CPE rescue: 15; FGF22 binding: 0; RAD52 anneal inh: 18; AF4-AF9 inh: -2; ERAP1 HTS inh: 1

How did COc1ccccc1S(=O)(=O)N1C[C@@H]2N[C@H](C1)C2c1ccc(-c2ccccc2C)cc1 (stereo partly drawn) do in these assays?
DENV2 CPE rescue: -4; FGF22 binding: 0

Results for CO[C@@H]1CN(C)C(=O)c2cc(NS(C)(=O)=O)ccc2OC[C@H](C)N(C(=O)C2CC2)C[C@H]1C ?
DENV2 CPE rescue: 12; FGF22 binding: 0; RAD52 anneal inh: 5; AF4-AF9 inh: -1; ERAP1 HTS inh: 0
